Bioassay records as filed in PubChem BioAssay.
Shiga inhibitor = inhibitors of Shiga toxin in Vero cells; Vero cells, Shiga toxin protein synthesis inhibition reporter; inhibition, % at 38.7 µM; 290,000 compounds, 9.2% hits; in the data active means inhibition mostly above about 28%, no sharp cut-off; inactive means mostly below about 43%
Cycloheximide cs = counter-screen for Shiga toxin inhibitors: cycloheximide protein synthesis inhibition; cell reporter, cycloheximide protein synthesis inhibition counterscreen; max response, %; 300,000 compounds, 12% hits; in the data active means max response mostly above about 13%, no sharp cut-off; inactive means mostly below about 14%; further: read at 38.3 µM for the half of the compounds with a filed dose
AMA1-RON2 inh = inhibitors of Plasmodium falciparum AMA1-RON2 interaction | AlphaScreen AMA1-biotinylated RON2 peptide binding | Potency, µM (highest dose often 58.2 µM), most hits filed as inhibitors | 360,000 compounds, 0.2% hits; active means well fitted inhibition curve with a large enough effect; inconclusive means small, poorly fitted or top-dose-only effect; inactive means no such curve, though single readings can be large or run the other way; further: nearly all actives have a fitted effect of over 45% in size
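AMA1 (3D7) with his tag at 25 nM final met compounds first, then biotinylated RON2 peptide at 25 nM; detection used donor plus acceptor beads, 10 µg/mL apiece, read by AlphaScreen after 30 min at room temperature.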
Lassa entry inh = blocks Lassa virus binding to or entry into cells; Lassa virus pseudotype entry inhibition, cell reporter; Potency, µM (top dose mostly 37.9 µM), usual class: inhibitors; 300,000 compounds, 1.2% hits; calls by dose curve; tested in HEK293 cells; further: nearly all actives have a fitted effect of over 50% in size
MARV entry inh = inhibitors of Marburg virus binding or cell entry. Marburg virus pseudotyped entry inhibition, cell reporter. Potency, µM (highest dose often 37.8 µM), usual class: inhibitors. 300,000 compounds, 1.8% hits. AID 540276; calls by dose curve; tested in HEK293 cells
Each line names hits and unclear results; the compound was inactive in the other large screens. The entries come from a sample that favours hits as a whole.

CCCCN(c1ccccc1)c1ncnc2c1cnn2-c1ccc(Cl)cc1	none (no result: Shiga inhibitor, Cycloheximide cs, AMA1-RON2 inh, MARV entry inh)
O=C(COc1ccc2cc(Br)ccc2c1Br)N1CCOCC1	Shiga inhibitor 30, Cycloheximide cs 29, Lassa entry inh inconclusive, MARV entry inh inconclusive
CC(C)(C)C1CCc2onc(C(=O)Nc3cccnc3)c2C1 (stereo not given)	MARV entry inh inconclusive
COC(=O)c1ccc(C2OCC(C)(C)CO2)cc1	Shiga inhibitor 150, Cycloheximide cs 49, MARV entry inh inconclusive
CCOC(=O)c1c(C)oc2nc(C)nc(NCCCN3CCN(c4cccc(C)c4)C(C)C3)c12 (stereo not given)	none (no result: Shiga inhibitor, Cycloheximide cs, AMA1-RON2 inh, MARV entry inh)
O=c1c2c3c(sc2nc(NCCOCCO)n1Cc1ccco1)CCCCC3	none (no result: Lassa entry inh, MARV entry inh)
CCc1ccc2nc(N3CCN(C(=O)C(C)(C)C)CC3)sc2c1	Shiga inhibitor 55, Cycloheximide cs 23 (no result: Lassa entry inh, MARV entry inh)
CN(c1ccc(C(=O)Nc2ccc3c(c2)OCCO3)cc1)S(C)(=O)=O	Shiga inhibitor 58.5, Cycloheximide cs 30.9, MARV entry inh inconclusive
O=C(CSCc1ccc(Cl)cc1)Nc1cc([N+](=O)[O-])ccc1O	Shiga inhibitor 46, Lassa entry inh inconclusive, MARV entry inh inconclusive
CSc1ccc(CCNC(=O)NCc2noc3ccccc23)cc1	none (no result: Shiga inhibitor, Cycloheximide cs, AMA1-RON2 inh, MARV entry inh)
COc1cc(/C=N/n2cnnc2)ccc1OS(=O)(=O)c1ccccc1[N+](=O)[O-]	none
O=C(COC(=O)C1=Cc2ccccc2OC1)NCc1ccc(F)cc1	none (no result: Shiga inhibitor, Cycloheximide cs)
OC(c1ccccc1)(c1ccccc1)C1CN2CCC1CC2 (stereo not given)	MARV entry inh inconclusive
O=C(Nc1ccccc1F)C(=O)Nc1cccc2ccccc12	Cycloheximide cs 28, Lassa entry inh inconclusive, MARV entry inh inconclusive (no result: Shiga inhibitor)
COc1ccc(N2CCN(C(=O)Cc3c(C(=O)O)c(C)cn3C)CC2)cc1	none (no result: Shiga inhibitor, Cycloheximide cs, AMA1-RON2 inh, MARV entry inh)
c1ccc(Cc2nc3ccccc3s2)cc1	none (no result: Shiga inhibitor, Cycloheximide cs)
COc1ccc(C)cc1NC(=O)CCS(=O)(=O)c1cc2c3c(c1)CCN3C(=O)CC2	none (no result: Shiga inhibitor, Cycloheximide cs, AMA1-RON2 inh, MARV entry inh)
O=C(CSc1nnc(-c2ccccn2)o1)Nc1ccccc1Cl	Shiga inhibitor 71, Cycloheximide cs 33, MARV entry inh inconclusive (no result: Lassa entry inh)
COc1ccc(-c2ccc(-c3cc(=O)oc4cc(C)cc(C)c34)cc2)cc1	Shiga inhibitor active (no result: AMA1-RON2 inh, Lassa entry inh, MARV entry inh)
Cc1ccc(C2=NN3C(C(=O)c4ccccc4)Oc4ccccc4C3C2)cc1 (stereo not given)	Shiga inhibitor 86, Cycloheximide cs 34
c1ccc2c(c1)nc1n2C2(N3CCOCC3)CCCC2C1N1CCOCC1 (stereo not given)	Cycloheximide cs 10
COc1ccc(-c2noc(N3CCCC(C(=O)Nc4ccc(F)cc4F)C3)n2)cc1 (stereo not given)	Shiga inhibitor 23.4, Cycloheximide cs 14.2 (no result: Lassa entry inh, MARV entry inh)
CCOC(=O)N1CCN(c2nc(-c3ccc(OC)cc3)no2)CC1	Shiga inhibitor 62.0, Cycloheximide cs 26.0
Cc1ccccc1CNC(=O)C(=O)NCCC1CCCCN1S(=O)(=O)c1cccs1 (stereo not given)	AMA1-RON2 inh inconclusive, Lassa entry inh inconclusive, MARV entry inh 10µM (no result: Shiga inhibitor, Cycloheximide cs)
COc1ccc(OCCSc2nnc3sc4ccccc4n23)cc1	Cycloheximide cs 60
CC(C)(C)c1ccc(C(=O)Nc2cccc(-n3cnnn3)c2)cc1	Shiga inhibitor 34, Cycloheximide cs 24 (no result: Lassa entry inh, MARV entry inh)
CCN(CC)CCCN1C(=O)C(O)=C(C(=O)c2ccc(C)o2)[C@@H]1c1ccc(C)o1	none (no result: Shiga inhibitor, Cycloheximide cs, AMA1-RON2 inh, Lassa entry inh)
C=C(C)c1cccc(C(C)(C)NC(=O)Nc2ccc(C)cn2)c1	Shiga inhibitor 63, Cycloheximide cs 21
O=C(COc1ccc2ccc(=O)oc2c1)Nc1nccs1	Shiga inhibitor 67.7, Cycloheximide cs 64.2 (no result: Lassa entry inh, MARV entry inh)
COc1ccc(/C=N/NC(=O)c2cc(-c3cccn3C)n[nH]2)cc1OC	none
CCCc1nnc(NS(=O)(=O)c2ccc(C)cc2)o1	none (no result: Shiga inhibitor, Cycloheximide cs)
Cc1ccc(NC(=O)N2CCc3ccccc3C2)cc1	Shiga inhibitor 58, Cycloheximide cs 48, MARV entry inh inconclusive
CCC(Cc1ccccc1)NC(=O)CN1C(=O)COc2ccc(S(=O)(=O)N3CCCCCC3)cc21 (stereo not given)	none (no result: Shiga inhibitor, Cycloheximide cs, AMA1-RON2 inh)
COc1ccc(OC)c(-c2csc(NC(=O)c3ccc(OCC4CCCO4)cc3)n2)c1 (stereo not given)	Shiga inhibitor 40, Cycloheximide cs 39 (no result: Lassa entry inh)
Cc1cc(C)c(NC(=S)NC(=O)c2ccc(-c3ccccc3)cc2)c(C)c1	Lassa entry inh 8.91µM, MARV entry inh inconclusive
O=C(Nc1cnc(N2CCN(c3ccccc3)CC2)c(C(=O)O)c1)c1cccs1	none (no result: Shiga inhibitor, Cycloheximide cs, AMA1-RON2 inh, MARV entry inh)
CCN(C(=O)CSc1nnc(-c2ccncc2)n1Cc1ccccc1)C1CCS(=O)(=O)C1 (stereo not given)	none (no result: Lassa entry inh)
COc1ccc(Cn2c(=O)[nH]c3cc(C(=O)NC4CCN(Cc5ccccc5)CC4)ccc32)cc1	MARV entry inh 9.2µM
COc1cc(OC)cc(C(=O)O/N=C(\N)c2ccccn2)c1	Shiga inhibitor 116, Cycloheximide cs 51 (no result: Lassa entry inh, MARV entry inh)
Cc1nn(Cc2c(Cl)cccc2Cl)c(C)c1NC(=O)/C=C/c1cnn(C)c1C	none
Cc1nn(Cc2ccccc2)c(Cl)c1C(=O)NCCc1ccccc1	Shiga inhibitor 60, Cycloheximide cs 56 (no result: Lassa entry inh, MARV entry inh)
O=C(Nc1ccc(Oc2ccccc2)nc1)C1CCCCN1Cc1ccc(OCCO)cc1 (stereo not given)	Cycloheximide cs 22.4 (no result: Lassa entry inh, MARV entry inh)
CCOc1ccccc1CNC(=O)c1cc2oc3ccccc3c2n1CC	Lassa entry inh 5.2µM, MARV entry inh 3.3µM
CC(=O)N1CC(C)Oc2ccc(S(=O)(=O)Nc3ccc(Cl)cn3)cc21 (stereo not given)	none
O=C1CCN(S(=O)(=O)c2ccccc2)CCN1CCOCc1ccc(C(F)(F)F)cc1	none (no result: Lassa entry inh, MARV entry inh)
O=C(O)COc1ccccc1/C=N/NC(=O)c1cccc(S(=O)(=O)N2CCOCC2)c1	none
CC(C)C(C(=O)NCc1ccccc1)N1CCN(c2ccccc2F)CC1 (stereo not given)	none (no result: Shiga inhibitor, Cycloheximide cs, Lassa entry inh, MARV entry inh)
C/C=C1/NN(CCCN2CCN(c3cccc(Cl)c3)CC2)C(=O)N1CCOc1ccccc1	none (no result: AMA1-RON2 inh, Lassa entry inh, MARV entry inh)
CC(C)C(=O)Nc1ccc(C(=O)N/N=C/c2cc(Br)cc(Br)c2O)cc1	Lassa entry inh inconclusive, MARV entry inh inconclusive
O=C(OCC(=O)N1CCCCCC1)c1n[nH]c(=O)c2ccccc12	none
O=[N+]([O-])c1ccc(N2CCN(c3ccccc3Cl)CC2)cn1	none
CN1CCN(c2ccc(Cl)cc2NC(=O)/C=C/c2cccc(F)c2)CC1	MARV entry inh 5µM
O=C1NC(=O)N(c2ccc(Cl)cc2)C(=O)/C1=C/c1coc2ccc(O)cc2c1=O	none (no result: Lassa entry inh, MARV entry inh)
Cc1ccc(S(=O)(=O)N2CCC(=O)N(C(COCc3ccc(C(F)(F)F)cc3)C(C)C)CC2)cc1 (stereo not given)	Lassa entry inh 13µM, MARV entry inh inconclusive
CCCCNC(=O)NS(=O)(=O)c1ccc(C(=O)O)cc1	none (no result: AMA1-RON2 inh, Lassa entry inh, MARV entry inh)
O=C(Nc1ccc2c(c1)OCCO2)c1cc(F)c(F)cc1Cl	Shiga inhibitor 72, Cycloheximide cs 37 (no result: Lassa entry inh, MARV entry inh)
